This is part of a sample that, as a whole, favours compounds with a hit. Of some 83,000 tested, about 20% had one in any assay.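 Note: values are percent growth. 100 is the growth of untreated cells, values between 100 and 0 indicate rising inhibition; between -100 and 0 indicates cell death.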 Values without a mark were called inactive. Active and inactive are the calls of the source. The calls were made as follows: active = growth percent below 10; inactive = the rest.

Holding throughout (assay): NCI-60 one-dose screen, 48 h (100 = growth as untreated, 0 = no growth, -100 = all killed)
For one assay, the system named is NCI-H226 lung. As to conditions: 10 µM.
The test system of a further assay is NCI-H322M lung. The settings on record: 10 µM.
A further assay concerns HOP-62 NSCLC. As to conditions: 10 µM.
The next assay deals with NCI-H460 lung. As to conditions: 10 µM.
The next assay relates to HOP-92 NSCLC. The settings on record: 10 µM.
The test system of a further assay is NCI-H522 lung. As to conditions: 10 µM.
For the next assay, the system named is A549/ATCC NSCLC. As to conditions: 10 µM.
For a further assay, the system named is COLO 205 colon. The settings on record: 10 µM.
For the next assay, the system named is SF-268 CNS. As to conditions: 10 µM.
In the next assay the test system is SF-295 CNS. The settings on record: 10 µM.
In a further assay the test system is SF-539 CNS. As to conditions: 10 µM.
The next assay has as its system M14 melanoma. As to conditions: 10 µM.
The test system of the next assay is HCT-15 colon. As to conditions: 10 µM.
Another assay deals with SNB-75 CNS. As to conditions: 10 µM.
In a further assay the test system is SNB-19 CNS. As to conditions: 10 µM.
In another assay the test system is U251 CNS. The settings on record: 10 µM.
The next assay relates to PC-3 prostate. The settings on record: 10 µM.
For the next assay, the system named is SK-MEL-5 melanoma. The settings on record: 10 µM.
For the next assay, the system named is UACC-62 melanoma. As to conditions: 10 µM.
Another assay concerns MDA-MB-468 breast. As to conditions: 10 µM unless noted.

As for `Cc1ccc(-c2nc(C#N)c(S(=O)(=O)N3CCN(S(C)(=O)=O)CC3)o2)cc1`, the growth is 85.6% in the assay with NCI-H226 lung; 98.8% with NCI-H322M lung; 95.6% with HOP-62 NSCLC; 79.9% in the assay with NCI-H460 lung; 63.7% with HOP-92 NSCLC; -86.6% (active) in the assay on NCI-H522 lung. Also, the growth with A549/ATCC NSCLC is 92.9%; with COLO 205 colon it was -69.3% (active); in the assay with SF-268 CNS, 88.5%; in the assay with SF-295 CNS it was 155%; in the assay with SF-539 CNS, 40.3%; in the assay with M14 melanoma, 22.6%. The growth in the assay on HCT-15 colon was -74.5% (active); with SNB-75 CNS it was 107%; with SNB-19 CNS it was 93.9%; in the assay on U251 CNS it was 78.7%; in the assay on PC-3 prostate it was 68.3%; in the assay with SK-MEL-5 melanoma, 55.2%. For the same molecule, the figures for the growth in the assay with UACC-62 melanoma and in the assay with MDA-MB-468 breast were 53.4% and -68.5% (active), respectively.

Consider `Cn1cc(-c2nnc(N)nc2-c2c[nH]c3ccc(F)cc23)c2cc(Br)cnc21`, for which the growth in the assay with NCI-H226 lung was 89.3%; with NCI-H322M lung it was 79.1%; with HOP-62 NSCLC, 56.8%; in the assay on NCI-H460 lung, 39.7%; in the assay on HOP-92 NSCLC it was 26.4%; in the assay on NCI-H522 lung it was 23.8%. Moreover, the growth in the assay on A549/ATCC NSCLC is 66.2%; with COLO 205 colon, 72.6%; in the assay with SF-268 CNS, 60.1%; in the assay on SF-295 CNS, 41%; in the assay with SF-539 CNS, 64.5%; with M14 melanoma, 77.4%. The growth with HCT-15 colon is 59.8%; in the assay on SNB-75 CNS, 59.1%; in the assay on SNB-19 CNS, 58.3%; in the assay with U251 CNS, 57.1%; in the assay on PC-3 prostate it was 56.8%; in the assay on SK-MEL-5 melanoma, 81.9%. Besides, the growth in the assay on UACC-62 melanoma is 50.8%; in the assay on MDA-MB-468 breast, 13.8%.

As for `O=C(c1ccc(F)cc1)C(c1c[nH]c2ccccc12)c1c[nH]c2ccccc12`, the growth with NCI-H226 lung is 36.5%; with NCI-H322M lung it was 90.5%; in the assay on HOP-62 NSCLC, 91.5%; in the assay with NCI-H460 lung it was 33.9%; in the assay with HOP-92 NSCLC, 90.5%; in the assay on NCI-H522 lung it was 50.7%. The growth in the assay with A549/ATCC NSCLC is 91.7%; with COLO 205 colon, 97.7%; in the assay with SF-268 CNS it was 63%; with SF-295 CNS it was 105%; in the assay with SF-539 CNS, 88%; in the assay on M14 melanoma, 74.7%. Besides, the growth with HCT-15 colon is 7.29% (active); with SNB-75 CNS, 79.1%; in the assay with SNB-19 CNS, 92.6%; in the assay on U251 CNS, 74.8%; in the assay with PC-3 prostate, 41%; with SK-MEL-5 melanoma, 89.8%. Besides, the growth was 53.7% with UACC-62 melanoma and 23.1% in the assay on MDA-MB-468 breast.
